NS1 function inh – inhibitors of influenza NS1 protein function; hit rate 0.4% among 270,000; Potency, µM (titrated, usually from 46.1 µM); calls by dose curve; further: actives are rising curves; nearly all actives have a fitted effect of over 50% in size
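Read-out: OD600 growth recovery of NS1-expressing budding yeast. Cells grown overnight at 30C in -URA glucose medium, washed, resuspended and diluted 1:100 in 2% galactose assay medium, pH 6.0. Same strain lacking NS1 served as positive control.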
VACV Venus inh – vaccinia inhibition (Venus reporter); Vaccinia virus Venus reporter expression, fluorescence; Potency, µM (top dose mostly 36.5 µM), actives largely listed as inhibitors; hit rate 0.46% among 330,000; calls by dose curve; tested in A549 cells; further: nearly all actives have a fitted effect of over 30% in size
HCV inh – inhibitors of hepatitis C virus infection; Potency, µM (series often up to 41.8 µM), hits mostly inhibitors; hit rate 3.4% among 340,000; Huh7.5.1 HCVcc-Cre infection, luciferase reporter, 44 h
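Cells (1,000/well) were plated 4 h before compound, then infected with HCVcc-Cre virus (~0.5 moi). After 44 h further culture, infection was read as luciferase luminescence following a 15 min substrate incubation at room temperature.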
VACV mCherry inh – vaccinia inhibition (mCherry reporter); Vaccinia virus mCherry reporter infection, fluorescence; Potency, µM (top dose mostly 36.5 µM), usual class: inhibitors; AID 720579; hit rate 0.63% among 310,000; calls by dose curve; tested in A549 cells; further: nearly all actives have a fitted effect of over 35% in size
Pf growth 96h – inhibits malaria parasite growth, 96 h; P. falciparum luciferase reporter growth, 96 h; AID 504834; hit rate 6.9% among 320,000; Potency, µM (top dose mostly 28.7 µM), hits mostly inhibitors
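Luminescence readout: decreased luciferase signal marks inhibited growth of reporter-expressing P. falciparum in infected red cells (2% hematocrit, 0.05% parasitemia final), exposed to compound two generations (96 h, 37 C, 5% CO2).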
Pf growth 48h – inhibits P. falciparum growth in the first generation, 48 h; P. falciparum luciferase growth in erythrocytes, 48 h; Potency, µM (highest dose often 28.7 µM), usual class: inhibitors; hit rate 5.9% among 310,000; AID 504832
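Compounds are pin-transferred into medium, infected erythrocytes (2% hematocrit, 0.1% parasitemia final) are added, and plates sit one parasite generation at 37 C in 5% CO2. Detection reagent is then added and luminescence measured.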
Numbers stand for hits; [ ] = remark or other dose. Compounds with a hit are over-represented: about 11% of the library has one in this group of screens. Unless noted, the call rests on the fitted dose curve; in most records, active means well fitted inhibition curve with a large enough effect; inconclusive means small, poorly fitted or top-dose-only effect, or another doubt; inactive means no such curve, though single readings can be large or run the other way.

Results for CC(C)S(=O)(=O)N1CCN(c2nc(-c3cccs3)nc3ccccc23)CC1 ?
VACV Venus inh: inactive; VACV mCherry inh: inactive

Results for O=C(COc1ccc(-c2ccccc2)cc1)N/N=C/c1ccccc1Br ?
NS1 function inh: inactive; HCV inh: inactive; Pf growth 96h: inconclusive; Pf growth 48h: inactive

What do the screens show for `COc1cccc(C(c2nnnn2Cc2ccccc2)N2CCN(C(=O)c3ccco3)CC2)c1OC` (configuration not stated)?
NS1 function inh: inactive; VACV Venus inh: inactive; HCV inh: inactive; Pf growth 96h: inconclusive; Pf growth 48h: 9.28µM

Results for CCOC(=O)c1[nH]c(C)c(CCC(=O)Nc2cc(Cl)ccc2C)c1C ?
VACV Venus inh: inactive; VACV mCherry inh: inactive

Results for CCN(CC)S(=O)(=O)c1ccc(N2CCCCC2)c(NC(=O)/C=C/c2ccc(OC)c(OC)c2)c1 ?
NS1 function inh: inconclusive; VACV Venus inh: inactive; HCV inh: inconclusive; VACV mCherry inh: inactive; Pf growth 96h: 10.4µM; Pf growth 48h: 9.28µM

Results for COc1cc2c(=O)n(Cc3ccccc3)c(=O)n(CC(=O)Nc3cc(C(F)(F)F)ccc3Cl)c2cc1OC ?
VACV Venus inh: inactive; VACV mCherry inh: inconclusive

Results for Cc1ccc(-c2nn(Cc3ccccc3)cc2C(=O)N2CCN(c3ccccn3)CC2)cc1 ?
HCV inh: inactive; Pf growth 96h: inconclusive; Pf growth 48h: 13µM

Results for Clc1ccc(CN2CCC(c3nc4ccc(Cl)cc4[nH]3)CC2)cc1 ?
NS1 function inh: inactive; VACV Venus inh: inconclusive; HCV inh: inconclusive; VACV mCherry inh: inactive; Pf growth 96h: inconclusive; Pf growth 48h: 10µM

Results for COc1ccc(CN2C3CCCC2CC(NC(=O)Nc2ccccc2)C3)cc1 (configuration not stated) ?
NS1 function inh: inactive; HCV inh: inactive; Pf growth 96h: inconclusive; Pf growth 48h: 10.4µM

Results for C=CCn1c(O)c(C(C)=NCc2cc(OC)cc(OC)c2)c(=O)[nH]c1=O ?
NS1 function inh: inactive; VACV Venus inh: 5µM; HCV inh: inconclusive; VACV mCherry inh: 8.9µM; Pf growth 96h: inactive; Pf growth 48h: inactive

Results for Cc1ccccc1NC(=O)c1sc2nc(N3CCOCC3)c3c(c2c1N)CCCC3 ?
NS1 function inh: inactive; HCV inh: inconclusive; Pf growth 96h: inconclusive; Pf growth 48h: inconclusive

How did COc1cc(C#Cc2c(-c3cncn3C)n(C)c3ccc(Br)cc23)cc(OC)c1 do in these assays?
VACV Venus inh: inconclusive; HCV inh: 1.12µM; VACV mCherry inh: inactive

What do the screens show for `Cc1ccccc1Nc1nc(N)nc(CSc2nc3ccccc3c(=O)n2CCCO)n1`?
NS1 function inh: inactive; VACV Venus inh: inactive; HCV inh: inconclusive; VACV mCherry inh: inactive; Pf growth 48h: 7.4µM

How did CCN(CC)C(=O)COc1ccc(/C(C)=N/NC(=O)c2ccccc2O)cc1 do in these assays?
NS1 function inh: inactive; VACV Venus inh: inactive; HCV inh: inactive; VACV mCherry inh: inactive; Pf growth 96h: inactive; Pf growth 48h: inactive

What do the screens show for `O=C(NCc1ccc2c(c1)OCO2)c1ccc(=O)[nH]c1`?
NS1 function inh: inactive; VACV Venus inh: inactive; HCV inh: inactive; Pf growth 48h: inactive

Results for CCN(CC)S(=O)(=O)c1ccc(C(=O)Nc2ccc(Cc3ccncc3)cc2)cc1 ?
NS1 function inh: inactive; VACV Venus inh: inactive; HCV inh: 3.16µM; VACV mCherry inh: inactive; Pf growth 96h: inactive; Pf growth 48h: inconclusive

Results for CC(=O)Nc1ccc(NC(=O)CN(c2ccc(C34CC5CC(CC(C5)C3)C4)cc2)S(C)(=O)=O)cc1 ?
NS1 function inh: inactive; VACV Venus inh: inconclusive; HCV inh: inconclusive; VACV mCherry inh: inconclusive; Pf growth 96h: inactive; Pf growth 48h: inactive

How did CN1CCN(C(c2ccc(C(F)(F)F)cc2)c2ccc3cccnc3c2O)CC1 (configuration not stated) do in these assays?
NS1 function inh: inactive; VACV Venus inh: inactive; HCV inh: 11µM; VACV mCherry inh: inconclusive; Pf growth 96h: inconclusive; Pf growth 48h: inconclusive

How did CC(=C\C(=O)O)/C(=C/c1ccco1)C(=O)O do in these assays?
NS1 function inh: inactive; VACV Venus inh: inactive[7.34 µM]; HCV inh: inactive; VACV mCherry inh: inactive[7.34 µM]; Pf growth 96h: inactive; Pf growth 48h: inactive

Results for CCC(C)NC(=O)C1(NC(=O)Nc2ccccc2)CCCCC1 (configuration not stated) ?
HCV inh: inactive; Pf growth 96h: inactive; Pf growth 48h: inactive

What do the screens show for `Fc1ccc(CNC2CCN(Cc3ccccc3)CC2)cc1`?
NS1 function inh: inactive; HCV inh: inconclusive; Pf growth 96h: 1.17µM; Pf growth 48h: 9.28µM

How did O=C(CN1CCOCC1)c1cccc([N+](=O)[O-])c1 do in these assays?
VACV Venus inh: inactive; VACV mCherry inh: inactive

What do the screens show for `CN(C)CCNC(=O)CCCNC(=O)Cn1cnc2sc3c(c2c1=O)CCCC3`?
NS1 function inh: inactive; HCV inh: inactive; Pf growth 96h: inconclusive; Pf growth 48h: inactive

What do the screens show for `CCCNC(=O)NC(C(=O)OC)C12CC3CC(CC(C3)C1)C2` (configuration not stated)?
NS1 function inh: inactive; VACV Venus inh: inconclusive; HCV inh: inactive; Pf growth 48h: inactive

Results for O=C(CSc1nnc(CNC(=O)c2ccccc2)o1)c1ccc(Cl)cc1 ?
NS1 function inh: inactive; HCV inh: inconclusive; Pf growth 96h: inactive; Pf growth 48h: inactive

Results for CCOc1ccc(N2C(=O)/C(=C/c3ccco3)N(C)C2=S)cc1 ?
NS1 function inh: inactive; VACV Venus inh: inactive; HCV inh: inactive; VACV mCherry inh: inactive; Pf growth 96h: 2.1µM; Pf growth 48h: inactive

How did O=S1(=O)N=CN(Cc2cccc(F)c2)c2ccccc21 do in these assays?
NS1 function inh: inactive; VACV Venus inh: inconclusive; HCV inh: inactive; VACV mCherry inh: inactive; Pf growth 96h: inconclusive; Pf growth 48h: inactive

What do the screens show for `CCCCOC(=O)c1ccc(NC(=O)c2c(Cl)ccc(Cl)c2OC)cc1`?
NS1 function inh: inactive; VACV Venus inh: inactive; HCV inh: inconclusive; VACV mCherry inh: inactive; Pf growth 96h: 5.22µM; Pf growth 48h: inactive

Results for N#Cc1ccc(NC(=O)COC(=O)C2Cc3ccccc3CN2C(=O)c2ccccc2)cc1 (configuration not stated) ?
NS1 function inh: inactive; VACV Venus inh: inactive; HCV inh: 10µM; VACV mCherry inh: inactive; Pf growth 96h: inactive; Pf growth 48h: inactive

What do the screens show for `OC(COC(c1ccc(Cl)cc1)c1ccc(Cl)cc1)CN1CCCC1` (configuration not stated)?
NS1 function inh: inactive; HCV inh: 5.62µM; Pf growth 96h: 4.65µM; Pf growth 48h: inconclusive

Results for N#CC1=C(N)C(C#N)(C#N)[C@H](c2ccncc2)[C@H]2CN(C(=O)OCc3ccccc3)CC=C12 ?
NS1 function inh: inactive; VACV Venus inh: inactive; HCV inh: inactive; VACV mCherry inh: inactive; Pf growth 96h: inconclusive; Pf growth 48h: 10µM

Results for Cc1ccc(-c2cc(-c3ccccc3)c(C#N)c(SCC(O)CS(=O)(=O)Cc3ccccc3)n2)cc1 (configuration not stated) ?
VACV Venus inh: inactive; VACV mCherry inh: inactive

Results for CCOc1c(C)cnc2c1c(=O)n(Cc1ccccc1Cl)c(=O)n2C ?
NS1 function inh: inactive; HCV inh: inactive; Pf growth 96h: inactive; Pf growth 48h: inactive

Screening data deposited in PubChem by National Center for Advancing Translational Sciences (NCATS).
